The results in this text go back to PubChem BioAssay (EPA / NIEHS).

In general, AC50 refers to the concentration giving half of the maximal activity seen.

Calls of active or inactive are those of the source. Rule for the calls: active = hit-call score of the fitted dose curve at least 0.9, where 1 is the maximum; inactive = score below 0.9.

Common to all, as to settings: mRNA level, 48 h; actives raise or lower the signal
Read-out in test [1]: Cytochrome P450 (CYP2B6), CYP2B6 (gene 1555)
In words: LTEA_HepaRG_CYP2B6: Life Technologies and Expression Analysis (LTEA) Assay for Cytochrome P450 (CYP2B6) using HepaRG (AID 2283481). The procedure, abridged: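 HepaRG cells plated 48 h, switched to serum-free induction medium, then dosed 48 h (8 points, half-log from 100 uM, 0.5% DMSO). RNA isolated; CYP2B6 expression measured by qRT-PCR; gain or loss fitted relative to DMSO.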

Read-out in test [2]: Cytochrome P450 2C19 (Homo sapiens) (UniProt P33261)
The test is described as follows: LTEA_HepaRG_CYP2C19: Life Technologies and Expression Analysis (LTEA) Assay for CYP2C19 using HepaRG (AID 2283482). The procedure, abridged:
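Transcript levels of CYP2C19 were quantified by qRT-PCR after HepaRG cells were treated for 48 hours with test chemicals up to 100 uM (eight half-log concentrations, 0.5% DMSO vehicle). Gain or loss of signal was fitted relative to DMSO.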

Read-out in the next test: CYP2C8 (gene 1558)
In words: LTEA_HepaRG_CYP2C8: Life Technologies and Expression Analysis (LTEA) Assay for CYP2C8 using HepaRG (AID 2283483). The essentials:
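Differentiated HepaRG cells in serum-free induction medium exposed 48 h in duplicate to 8 half-log concentrations from 100 uM in 0.5% DMSO. CYP2C8 mRNA by qRT-PCR normalized to ACTB, GAPDH, POLR2A; bidirectional fit versus DMSO.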

Read-out in the next test: CYP2E1 (gene 1571)
In words: LTEA_HepaRG_CYP2E1: Life Technologies and Expression Analysis (LTEA) Assay for CYP2E1 using HepaRG (AID 2283485). The procedure, abridged:
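HepaRG cells, plated 48 h, then exposed 48 h in serum-free induction medium to eight half-log concentrations from 100 uM in 0.5% DMSO, duplicate. CYP2E1 mRNA by qRT-PCR, normalized to ACTB/GAPDH/POLR2A; bidirectional fit versus DMSO.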

Read-out in test [3]: DNA damage-inducible transcript 3 (DDIT3), DDIT3 (gene 1649)
The test is described as follows: LTEA_HepaRG_DDIT3: Life Technologies and Expression Analysis (LTEA) Assay for DNA damage-inducible transcript 3 (DDIT3) using HepaRG (AID 2283488). The essentials: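 HepaRG cells, 48 h after plating, exposed 48 h in serum-free induction medium to 8 half-log concentrations up to 100 uM in 0.5% DMSO, in duplicate. DDIT3 mRNA measured by TaqMan qRT-PCR, normalized to ACTB, GAPDH and POLR2A. Fitted bidirectionally against DMSO.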

Read-out in test [4]: Pro-epidermal growth factor (Homo sapiens) (UniProt P01133)
The test is described as follows: LTEA_HepaRG_EGF: Life Technologies and Expression Analysis (LTEA) Assay for Epidermal growth factor (EGF) using HepaRG (AID 2283489). The procedure, abridged:
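HepaRG, 48 h dosing, 100 uM top, half-log x8, 0.5% DMSO. Readout: TaqMan qRT-PCR (Fluidigm array), housekeeping-normalized. Gain or loss of signal fit vs DMSO.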

Read-out in test [5]: Early growth response protein 1 (EGR1) transcription factor, EGR1 (gene 1958)
In words: LTEA_HepaRG_EGR1: Life Technologies and Expression Analysis (LTEA) Assay for Early growth response protein 1 (EGR1) transcription factor using HepaRG (AID 2283490). The essentials:
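Differentiated HepaRG cells in serum-free induction medium exposed 48 hours, duplicate, to 8 half-log concentrations up to 100 uM in 0.5% DMSO. EGR1 mRNA measured by TaqMan qRT-PCR, normalized to ACTB, GAPDH, POLR2A; bidirectional fit versus DMSO.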

Read-out in test [6]: Ezrin (EZR), EZR (gene 7430)
The test is described as follows: LTEA_HepaRG_EZR: Life Technologies and Expression Analysis (LTEA) Assay for Ezrin (EZR) using HepaRG (AID 2283491). The essentials: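 EZR transcript levels came from Fluidigm qRT-PCR and were normalized to three housekeeping genes after 48 h chemical exposure of HepaRG cells. Dosing used an 8-point half-log series with a 100 uM top concentration in 0.5% DMSO, tested in duplicate; both directions were fitted versus vehicle.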

Read-out in test [7]: Cytochrome P450 3A7 (Homo sapiens) (UniProt P24462)
In words: LTEA_HepaRG_CYP3A7: Life Technologies and Expression Analysis (LTEA) Assay for CYP3A7 using HepaRG (AID 2283492). The essentials: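 Human HepaRG liver cells, 48 h post-plating, switched to serum-free induction medium and exposed in duplicate for 48 h. Dosing: 100 uM top, half-log dilutions, 8 points, 0.5% DMSO vehicle. Read-out: CYP3A7 mRNA, gain or loss fitted against DMSO baseline.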

Read-out in the next test: CYP3A5 (gene 1577)
In words: LTEA_HepaRG_CYP3A5: Life Technologies and Expression Analysis (LTEA) Assay for CYP3A5 using HepaRG (AID 2283493). The procedure, abridged:
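HepaRG cells, plated 48 h then in serum-free induction medium, dosed in duplicate for 48 h with eight half-log concentrations up to 100 uM in 0.5% DMSO. Gene mRNA by Fluidigm TaqMan qRT-PCR, normalized to ACTB, GAPDH, POLR2A.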

Read-out in test [8]: Fatty Acid-Binding Protein 1 (FABP1), FABP1 (gene 2168)
The test is described as follows: LTEA_HepaRG_FABP1: Life Technologies and Expression Analysis (LTEA) Assay for Fatty Acid-Binding Protein 1 (FABP1) using HepaRG (AID 2283494). The procedure, abridged:
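Differentiated human HepaRG cells exposed 48 h in serum-free induction medium to eight half-log concentrations up to 100 uM (0.5% DMSO), duplicate. FABP1 mRNA by qRT-PCR, normalised to ACTB, GAPDH, POLR2A; bidirectional fitting against DMSO.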

Read-out in test [9]: Cytochrome P450 4A22 (Homo sapiens) (UniProt Q5TCH4)
The test is described as follows: LTEA_HepaRG_CYP4A22: Life Technologies and Expression Analysis (LTEA) Assay for Cytochrome P450 4A22 (CYP4A22) using HepaRG (AID 2283495). The procedure, abridged: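 Readout is CYP4A22 transcript induction or loss, quantified by qRT-PCR and normalized to ACTB, GAPDH and POLR2A. Human HepaRG cells receive test chemicals for 48 h at eight half-log concentrations from 100 uM in 0.5% DMSO.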

Read-out in test [10]: Cytochrome P450 7A1 (Homo sapiens) (UniProt P22680)
The test is described as follows: LTEA_HepaRG_CYP7A1: Life Technologies and Expression Analysis (LTEA) Assay for Cytochrome P450 7A1 (CYP7A1) using HepaRG (AID 2283496). The procedure, abridged: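 HepaRG cells plated 48 h, then switched to serum-free induction medium and exposed in duplicate for 48 h to 8-point half-log series from 100 uM in 0.5% DMSO. CYP7A1 mRNA by qRT-PCR (TaqMan), normalized to ACTB/GAPDH/POLR2A; bidirectional fit versus DMSO.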

Read-out in test [11]: Glutathione S-Transferase (GSTA2), GSTA2 (gene 2939)
In words: LTEA_HepaRG_GSTA2: Life Technologies and Expression Analysis (LTEA) Assay for Glutathione S-Transferase (GSTA2) using HepaRG (AID 2283497). The essentials:
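Differentiated human HepaRG cells were exposed in duplicate for 48 h in serum-free induction medium, 8 points from 100 uM top in half-log steps, 0.5% DMSO. GSTA2 mRNA was measured by TaqMan qRT-PCR, normalized to ACTB, GAPDH and POLR2A; bidirectional fit versus DMSO.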

Read-out in test [12]: Glutamate-cysteine ligase catalytic (GCLC), GCLC (gene 2729)
In words: LTEA_HepaRG_GCLC: Life Technologies and Expression Analysis (LTEA) Assay for Glutamate-cysteine ligase catalytic (GCLC) using HepaRG (AID 2283498). The essentials: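 Differentiated HepaRG cells exposed 48 h in serum-free induction medium, eight-point half-log series topping at 100 uM in 0.5% DMSO, duplicates. GCLC mRNA by qRT-PCR normalized to ACTB, GAPDH and POLR2A, fitted bidirectionally versus DMSO.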

Read-out in test [13]: growth arrest and DNA damage 45 (GADD45G), GADD45G (gene 10912)
In words: LTEA_HepaRG_GADD45G: Life Technologies and Expression Analysis (LTEA) Assay for growth arrest and DNA damage 45 (GADD45G) using HepaRG (AID 2283499). The procedure, abridged: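 Gain or loss of GADD45G mRNA, quantified by TaqMan qRT-PCR against three housekeeping genes, is fitted in both directions relative to 0.5% DMSO. Human HepaRG cultures receive test chemical for 48 h at up to 100 uM.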

Read-out in test [14]: Glutamate-cysteine ligase regulatory (GCLM), GCLM (gene 2730)
The test is described as follows: LTEA_HepaRG_GCLM: Life Technologies and Expression Analysis (LTEA) Assay for Glutamate-cysteine ligase regulatory (GCLM) using HepaRG (AID 2283500). The essentials:
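Differentiated HepaRG cells exposed 48 h in serum-free induction medium to eight half-log concentrations up to 100 uM (0.5% DMSO). GCLM mRNA by TaqMan qRT-PCR, normalized to ACTB, GAPDH and POLR2A; bidirectional fit versus DMSO.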

Read-out in test [15]: Cytochrome P450 3A4 (Homo sapiens) (UniProt P08684)
The test is described as follows: LTEA_HepaRG_CYP3A4: Life Technologies and Expression Analysis (LTEA) Assay for CYP3A4 using HepaRG (AID 2283487). The essentials:
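Differentiated HepaRG cells, plated 48 h, then dosed 48 h in serum-free induction medium with 0.5% DMSO, 8 half-log concentrations up to 100 uM, duplicate. CYP3A4 mRNA by qRT-PCR, normalized to ACTB/GAPDH/POLR2A; bidirectional fit versus DMSO.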

Read-out in the next test: CYP2C9 (gene 1559)
In words: LTEA_HepaRG_CYP2C9: Life Technologies and Expression Analysis (LTEA) Assay for CYP2C9 using HepaRG (AID 2283484). The procedure, abridged: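 Differentiated human HepaRG cells in serum-free induction medium were exposed 48 h to chemicals in 8-point half-log series from 100 uM (0.5% DMSO), in duplicate. CYP2C9 mRNA was measured by qRT-PCR, normalized to ACTB/GAPDH/POLR2A, with bidirectional fitting versus DMSO.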

Chain of Cytochrome P450 2C19 (Homo sapiens) (P33261 whole entry, looked up): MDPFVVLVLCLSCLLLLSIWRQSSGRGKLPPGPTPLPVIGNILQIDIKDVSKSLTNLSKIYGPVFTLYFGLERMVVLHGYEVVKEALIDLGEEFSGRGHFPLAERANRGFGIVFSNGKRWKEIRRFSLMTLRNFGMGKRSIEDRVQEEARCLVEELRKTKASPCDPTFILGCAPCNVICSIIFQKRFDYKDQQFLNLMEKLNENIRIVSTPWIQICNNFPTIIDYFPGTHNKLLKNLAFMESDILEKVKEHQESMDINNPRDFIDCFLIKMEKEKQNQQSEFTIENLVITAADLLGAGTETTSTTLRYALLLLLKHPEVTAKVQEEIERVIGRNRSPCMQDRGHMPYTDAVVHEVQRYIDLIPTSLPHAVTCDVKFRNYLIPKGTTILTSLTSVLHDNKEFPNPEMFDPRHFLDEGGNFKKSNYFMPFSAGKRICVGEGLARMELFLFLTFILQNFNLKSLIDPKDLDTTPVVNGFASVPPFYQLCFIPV
Chain of Cytochrome P450 3A7 (Homo sapiens) (P24462 whole entry, looked up): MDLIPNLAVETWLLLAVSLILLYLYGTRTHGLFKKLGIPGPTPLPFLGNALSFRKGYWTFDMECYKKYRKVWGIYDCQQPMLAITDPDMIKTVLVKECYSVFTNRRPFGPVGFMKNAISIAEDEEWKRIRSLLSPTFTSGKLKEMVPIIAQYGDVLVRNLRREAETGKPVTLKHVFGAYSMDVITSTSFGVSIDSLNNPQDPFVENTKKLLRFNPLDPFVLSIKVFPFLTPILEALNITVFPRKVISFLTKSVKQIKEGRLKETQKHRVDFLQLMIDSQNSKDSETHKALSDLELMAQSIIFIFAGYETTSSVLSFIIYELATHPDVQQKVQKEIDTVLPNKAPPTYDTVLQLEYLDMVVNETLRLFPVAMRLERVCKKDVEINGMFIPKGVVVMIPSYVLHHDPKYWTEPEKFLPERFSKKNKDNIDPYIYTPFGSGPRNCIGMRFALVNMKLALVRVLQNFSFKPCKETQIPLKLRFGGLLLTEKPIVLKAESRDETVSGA
Chain of Cytochrome P450 3A4 (Homo sapiens) (P08684 whole entry, looked up): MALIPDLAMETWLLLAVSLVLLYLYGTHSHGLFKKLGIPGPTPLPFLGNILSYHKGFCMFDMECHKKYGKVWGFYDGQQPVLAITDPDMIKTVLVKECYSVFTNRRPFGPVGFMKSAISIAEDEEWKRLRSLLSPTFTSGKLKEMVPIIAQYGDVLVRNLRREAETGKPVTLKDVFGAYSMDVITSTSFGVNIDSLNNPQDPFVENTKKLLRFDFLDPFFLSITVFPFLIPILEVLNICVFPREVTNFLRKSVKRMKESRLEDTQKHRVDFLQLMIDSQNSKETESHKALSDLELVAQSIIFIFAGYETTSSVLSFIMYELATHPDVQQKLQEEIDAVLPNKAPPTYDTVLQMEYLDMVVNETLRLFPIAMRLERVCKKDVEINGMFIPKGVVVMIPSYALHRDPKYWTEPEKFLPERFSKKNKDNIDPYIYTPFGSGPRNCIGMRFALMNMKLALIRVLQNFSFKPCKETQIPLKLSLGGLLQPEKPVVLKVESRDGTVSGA

`C=CCc1cc(S(=O)(=O)c2ccc(O)c(CC=C)c2)ccc1O`: the AC50 in [1] is 80.6 µM (active); in [2], 95.4 µM (active); with CYP2C8 (gene 1558) it was 97.2 µM (active); in the test with CYP2E1 (gene 1571), 86.3 µM (active); in [3] it was 84.9 µM (active); in test [7], 76.8 µM (active). Also, the AC50 was 9.92 µM (active) in the test with CYP3A5 (gene 1577); 86.8 µM (active) in [8]; 82.6 µM (active) in test [9]; 83.1 µM (active) in [10]; 93.1 µM (active) in test [11]; 50 µM (active) in [12]. Also, the molecule was called inactive in test [4], in test [5], in [6], in [13] and in test [14].

Consider `OCCNCCO`, for which the half-maximal activity concentration (AC50) in test [1] is 50 µM (active); in [2] it was 50 µM (active); with CYP2E1 (gene 1571), 45 µM (active); in test [8], 45.6 µM (active); in [10], 50 µM (active); in [11], 63.4 µM (active). For the same molecule, the result (with CYP2C8 (gene 1558); in test [15]; in [3]; in test [4]; in test [6]; in [7]) was inactive. The result (with CYP3A5 (gene 1577); in [9]; in [12]; in test [13]; in test [14]) was inactive.

Turning to `O=S(=O)(O)c1ccc(N=Nc2c(O)ccc3cc(S(=O)(=O)O)ccc23)cc1`, in test [1], the AC50 was 22.9 µM (active). The molecule was classed as inactive (in test [2]; with CYP2C8 (gene 1558); with CYP2C9 (gene 1559); in [3]; in test [4]; in test [5]). Moreover, the molecule was called inactive (in test [6]; in test [7]; in the test with CYP3A5 (gene 1577); in test [8]; in [9]; in test [10]). The result in test [11], in test [12], in [13] and in [14] was inactive.

Take `c1ccc2ncccc2c1`: the AC50 in test [1] was 50 µM (active); with CYP2C8 (gene 1558), 36.2 µM (active). Also, the call in [2], in test [15], in test [3], in test [4], in test [6] and in test [7] was inactive. Besides, the outcome (with CYP3A5 (gene 1577); in [8]; in test [9]; in test [10]; in [11]; in test [12]) was inactive. The result in [13] and in test [14] was inactive.
